About 13,000 (27%) of roughly 48,000 compounds showed an effect of 50% or more. The list shows a part of the results.
Test system: Wolbachia pipientis
Assay: Anti-Wolbachia Cell-Based Screen
Type: functional
Parameters: scale not given: in the data most compounds retested in dose-response had high values
Conditions: 5 µM

Row | Structure (SMILES) | Percent Effect
1 | CNC(=O)CS(=O)(=O)Cc1cc(Cl)c2c(c1)OCCCO2 | 7.566%
2 | CN(C(=O)CCc1cccs1)C1CCCN(C2Cc3ccccc3C2)C1 (centres undefined) | -51.14%
3 | O=C(O)C(F)(F)F.O=C(c1ccncc1)N1C[C@@H]2CCN(c3cccnc3)C[C@@H]2C1 | -5.49%
4 | CC1CN(C(=O)c2ccc(C(N)=O)cc2)c2ccc(F)cc2O1 (centres undefined) | -13.6%
5 | Cc1c(-c2c(-c3ccccc3)ncn2[C@@H](C(=O)O)[C@H](C)O)cnn1C | -13.76%
6 | Cc1ccc(C(=O)NS(=O)(=O)c2cc(Cl)ccc2Cl)c(=O)[nH]1 | 0.2464%
7 | Cc1nnsc1C(=O)N(C)Cc1nc(-c2ccccn2)no1 | -8.145%
8 | COC(=O)CN(C(=O)c1ccc(Cl)o1)c1cccc(F)c1 | -9.604%
9 | Cc1ccc(=O)n(CC2(O)CCN(Cc3cc(C)c(O)c(C)c3)CC2)n1.O=C(O)CC(O)(CC(=O)O)C(=O)O | -13.33%
10 | N#Cc1ccnc(N2CCN(C(=O)Cc3ccc4c(c3)CCO4)CC2)c1 | -0.6491%
11 | CN(Cc1cscn1)Cc1cc2c(cc1Br)OCO2 | 7.123%
12 | Cn1nc(C(=O)N2CCCC2)c2c1CN(CC1CCOCC1)C2 | -10.68%
13 | COc1ccc2c(O)c(NC(=O)NCC3CC3)cnc2c1 | -18.39%
14 | Cn1ncc2c1C(COCC1CC1)CN(S(C)(=O)=O)C2 (centres undefined) | 3.209%
15 | CCCS(=O)(=O)N1CCCC(c2nc(-c3ccccc3)c[nH]2)C1 (centres undefined) | 7.84%
16 | Cc1nc(N2C[C@@H](CN3CCCN(C)CC3)[C@@H](CO)C2)c2ccsc2n1 | 13.06%
17 | OCC(O)CN1CCc2onc(-c3ccc(C(F)(F)F)cc3)c2C1 (centres undefined) | -7.135%
18 | O=C(NCc1cc2n(n1)CCCN(Cc1ccc(Cl)s1)C2)C1CCC1 | -18.59%
19 | Cc1ccnc(NC(=O)C2CCCO2)c1 (centres undefined) | 0.6753%
20 | CCc1nc(-c2cncnc2C2CCCNC2)no1.Cl (centres undefined) | 115.3%
21 | NC(=O)COc1ccc(CN2CCC3(CC2)[C@H](O)C[C@@H]3O)cc1Cl | 17.24%
22 | Cn1ccc2cc(CC3COCCN(C(=O)c4cccnc4)C3)ccc21 (centres undefined) | 69.9%
23 | Cc1cc(C)c2nc(C)c(C(=O)N3CCC(N4CCCC4)CC3)cc2c1 | 84.44%

Row | Structure (SMILES) | Percent Effect
24 | CN(C)C(=O)N1Cc2nnn(CC3CC3)c2C(COCC2CC2)C1 (centres undefined) | 117.2%
25 | CC(C)CC(=O)N1CC(=O)N(Cc2ccco2)CC(O)C1 (centres undefined) | 81.13%
26 | CC(C)c1nc2cc(NC(=O)Cn3ccccc3=O)ccc2o1 | 6.336%
27 | Cc1cc(CNCC2Cn3nnc(C)c3CO2)oc1C.O=C(O)C(F)(F)F (centres undefined) | -14.18%
28 | COCC(=O)N1CCC2(CC1)CC(OC)CO2 (centres undefined) | -10.72%
29 | Cn1c2ccc(F)cc2c2ncn(CCN3CCOCC3)c(=O)c21 | 129.5%
30 | Cc1nn(C)c2c(=O)n(CC(=O)NC3CCCCC3)ccc12 | 138.3%
31 | O=C(NCc1ccncc1)c1ccc(Cl)cc1F | 1.231%
32 | CN(c1nc(CSc2nnc(Cn3cncn3)o2)cs1)C1CC1 | -4.174%
33 | CC(=O)Nc1cccc(C(=O)N(C)C(C)Cc2cc(C)ccn2)c1 (centres undefined) | 4.881%
34 | O=C(NCc1cccnc1)C1=NOC2(CCN(S(=O)(=O)C3CC3)C2)C1 (centres undefined) | -5.335%
35 | CCc1ncnc2c1CCN(CC(=O)N(C)C)CC2.O=C(O)C(F)(F)F | 107.9%
36 | CC(C)(C)c1nc(CN(Cc2cccs2)C2CCS(=O)(=O)C2)cs1 (centres undefined) | 26.63%
37 | Cc1nn(C)c(N2CCOCC2)c1CNCc1ccc2c(c1)OCO2 | 96.35%
38 | CCC(C(=O)NCc1noc(Cc2cccs2)n1)n1cccn1 (centres undefined) | -1.383%
39 | CCC(C)(NCC(=O)NC(=O)NC)c1nccs1 (centres undefined) | 3.438%
40 | Fc1ccc(CNCCn2cccn2)cc1F | -6.914%
41 | CC(=O)N1CCC[C@H]1C(=O)N(C)CCCOc1ccccc1 | 16.69%
42 | CCn1c(C2CCN(C(=O)c3cc(CC(C)C)no3)CC2)nn(C)c1=O | 80.93%
43 | CCn1nc(C)c(NC(=O)c2cc(NC(=O)C(C)C)n(C)n2)c1C | 2.528%
44 | Cc1nn(C)c(Cl)c1C1CCCN1C(=O)c1ccc(O)nc1 (centres undefined) | 94.29%
45 | CCN(C)CC1CCN(C(=O)Nc2ccc(-c3cc[nH]n3)cc2)C1 (centres undefined) | 2.001%
46 | O=C(c1ccco1)N(c1ccc(F)cn1)C1CCOCC1 | 7.992%

Row | Structure (SMILES) | Percent Effect
47 | CC(O)CN(CC(=O)NC(=O)NCC(F)(F)F)c1ccccc1 (centres undefined) | -9.09%
48 | Cc1nc(CN2CCc3nc(N4CCCC4)nc(NC(C)C)c3C2)cs1 | -7.957%
49 | CS(=O)(=O)NC[C@]12COC[C@H]1CN(C(=O)Cc1ccccc1F)C2 | 6.41%
50 | Cc1nc(N(C)C)nc(-c2cccc(-c3ccn(CCCO)n3)c2)c1C | 91.5%
51 | CN(C)C(=O)N1CCN(Cc2cnc(-c3ccsc3)s2)CC1 | -2.871%
52 | O=C(c1nccc2ccccc12)N(Cc1ccco1)CC1CCCO1 (centres undefined) | 5.16%
53 | Cc1nc(C2CCN(C(=O)c3ccnn3C)CC2)c2sccn12 | 90.51%
54 | O=C(CN1CCCC1Cn1cncn1)Nc1cccnc1 (centres undefined) | -2.58%
55 | CCn1cc(CN2CCCN(C(=O)c3ccccc3OC)CC2)cn1 | 106.4%
56 | Cc1cnn(C2CCCN(C(=O)c3cn4cccnc4n3)C2)c1 (centres undefined) | -8.081%
57 | COCCNC(=O)Cn1cc2c(n1)c(C)nn2C | 124.1%
58 | CCS(=O)(=O)N1CCc2cc(C(=O)NC)c(N(C)C)nc2CC1 | 15.07%
59 | COC(=O)c1ccc(CN2CCC(c3noc(C)n3)CC2)s1 | 44.67%
60 | O=C(NCC(Cc1cccc(F)c1)N1CCCC1=O)c1cnccn1 (centres undefined) | -11.28%
61 | Cc1noc(C)c1C(=O)N1CC[C@H]2C[C@@H](c3ccncn3)O[C@@H]2C1 | -6.202%
62 | CN(CC1COc2ccccc2O1)C(=O)NCCCn1cncn1 (centres undefined) | -12.38%
63 | COc1c(F)cc(NC(=O)N2CCC(CSC)C2)cc1F (centres undefined) | -4.081%
64 | CC(C)(C(=O)N1CCC(C(N)=O)C1)c1ccccc1F (centres undefined) | 2.701%
65 | CC(=O)NCCC(=O)Nc1cccc(N2CCN(CC3CC3)CC2)c1 | 8.668%
66 | O=C(O)C(F)(F)F.O=C([C@H]1C[C@@H]2CCN(c3cccc(F)c3)C[C@H]2O1)N1CCCCO1 | 96.52%
67 | CC(=O)NCCNC(=O)c1sccc1Br | 4.913%
68 | CC[C@@H]1N(Cc2cc(OC)cc(OC)c2)CCC[C@]12CCC(=O)N2C | 92.68%
69 | CCc1noc(CNc2nc(-c3cccnc3)nc3c2CCNCC3)n1 | 3.724%
